Assay results from PubChem BioAssay (Tox21).
A number with no mark means an inactive call. Inconclusive results are not listed. Entries that show only a call come without a potency. Calls of active or inactive are those of the source. Unless noted, calls follow the shape of the full dose curve.

Assays:
[1] = Nuclear factor erythroid 2-related factor 2/antioxidant responsive element (Nrf2/ARE) small molecule agonists: qHTS cell viability counter screen in human keratinocytes (AID 1919968; active = well fitted curve in the direction sought with a large enough effect in the repeat runs; an effect the other way counts as inactive or inconclusive; also: nearly all actives have a fitted effect of over 55% in size)
Summary of the method: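 CellTiter-Fluor fluorescence, read 1 h after reagent, gave viability in the same wells as the ARE-luciferase assay. KeratinoSens cells (1,500/well) had 23 h compound exposure at 37 C/5% CO2 following 5 h plating.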

[2] = Nuclear factor erythroid 2-related factor 2/antioxidant responsive element (Nrf2/ARE) small molecule agonists: luciferase reporter gene qHTS assay in human keratinocytes (AID 1919969); also: nearly all actives have a fitted effect of over 35% in size
[3] = target: Gonadotropin-releasing hormone receptor (Homo sapiens) (UniProt P30968); assay: Human gonadotropin-releasing hormone receptor (GnRHR) small molecule agonists, calcium flux assay in GnRHR-HEK293 cells (AID 1920063); also: nearly all actives have a fitted effect of over 35% in size
Gonadotropin-releasing hormone receptor (Homo sapiens), sequence (P30968 whole entry, looked up): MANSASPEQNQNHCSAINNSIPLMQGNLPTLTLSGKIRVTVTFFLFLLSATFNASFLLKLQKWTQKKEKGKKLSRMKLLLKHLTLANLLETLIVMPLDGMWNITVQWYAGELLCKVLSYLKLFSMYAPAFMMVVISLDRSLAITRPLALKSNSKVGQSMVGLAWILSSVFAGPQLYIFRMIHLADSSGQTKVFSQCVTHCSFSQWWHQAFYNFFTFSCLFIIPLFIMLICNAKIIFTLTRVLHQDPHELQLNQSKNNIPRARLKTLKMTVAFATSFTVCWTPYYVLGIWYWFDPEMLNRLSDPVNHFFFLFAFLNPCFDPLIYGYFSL
Summary of the method: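 Agonist mode: compounds at 15 concentrations, in triplicate, went onto calcium dye-loaded GnRHR-HEK293 cells. Intracellular calcium was then followed as 480/540 nm fluorescence at 1 s intervals over 3 min.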

[4] = target: KiSS-1 receptor (Homo sapiens) (UniProt Q969F8); assay: Human kisspeptin (KISS1R) small molecule agonists, calcium flux assay in KISS1R-HEK293 cells (AID 1920064; active = well fitted curve in the direction sought with a large enough effect in the repeat runs; an effect the other way counts as inactive or inconclusive)
KiSS-1 receptor (Homo sapiens), sequence (Q969F8 whole entry, looked up): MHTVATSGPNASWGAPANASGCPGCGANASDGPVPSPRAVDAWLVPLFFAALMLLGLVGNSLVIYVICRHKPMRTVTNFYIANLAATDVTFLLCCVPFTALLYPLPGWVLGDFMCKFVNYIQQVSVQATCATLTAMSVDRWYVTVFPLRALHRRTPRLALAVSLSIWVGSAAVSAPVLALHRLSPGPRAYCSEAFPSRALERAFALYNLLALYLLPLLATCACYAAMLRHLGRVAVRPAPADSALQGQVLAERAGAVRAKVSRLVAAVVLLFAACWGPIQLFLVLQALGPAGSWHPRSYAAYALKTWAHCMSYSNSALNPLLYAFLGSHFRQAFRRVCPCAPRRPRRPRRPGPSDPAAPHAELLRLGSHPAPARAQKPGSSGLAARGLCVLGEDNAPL
Summary of the method: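 Agonist mode: intracellular calcium rise tracked at 1 s intervals over 3 min (480/540 nm) immediately after compound addition to dye-loaded KISS1R-HEK293 stable cells. Each compound tested at 15 concentrations in triplicate.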

[5] = G protein-coupled receptor (GPCR) small molecule agonists, calcium flux assay: HEK293 wild type cell line counter screen (AID 1920065)
Summary of the method: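 Calcium flux counter screen: compound added in agonist mode at 15 concentrations in triplicate to dye-loaded parental HEK293 cells. Fluorescence (480/540) read kinetically for 3 min; ATP served as positive control.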

[6] = p53 small molecule agonists, cell-based qHTS assay with human liver microsomes: qHTS cell viability counter screen (AID 1963579); also: nearly all actives have a fitted effect of over 45% in size
Summary of the method: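 Cytotoxicity counter screen: p53RE-bla, 4,000 cells/well; 5 h settle, 37 C/5% CO2; cpd + HLM 0.5 mg/mL + NADPH 0.5 mg/mL (final); 16 h, 37 C; CellTiter-Glo, 30 min RT, luminescence.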

[7] = p53 small molecule agonists, cell-based qHTS assay with rat liver microsomes: qHTS cell viability counter screen (AID 1963580); also: nearly all actives have a fitted effect of over 45% in size
Summary of the method: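 Counter screen for cytotoxicity under metabolic activation: rat liver microsomes and NADPH, 0.5 mg/mL final each, added with compounds to p53RE-bla HCT-116 cells; 16 h at 37 C, then ATP luminescence read.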

[8] = p53 small molecule agonists, cell-based qHTS assay: qHTS cell viability counter screen (AID 1963581); also: nearly all actives have a fitted effect of over 45% in size
Summary of the method: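 Counter screen read by CellTiter-Glo luminescence (ATP content, 30 min at room temperature), run in the same wells as the beta-lactamase reporter read. HCT-116 p53RE-bla cells saw compounds for 16 h at 37 C.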

[9] = target: 5-hydroxytryptamine receptor 2A (Homo sapiens) (UniProt P28223); assay: 5-hydroxytryptamine receptor 2A (HTR2A) small molecule agonists, cell-based qHTS assay (AID 1963587); also: nearly all actives have a fitted effect of over 30% in size
5-hydroxytryptamine receptor 2A (Homo sapiens), sequence (P28223 whole entry, looked up): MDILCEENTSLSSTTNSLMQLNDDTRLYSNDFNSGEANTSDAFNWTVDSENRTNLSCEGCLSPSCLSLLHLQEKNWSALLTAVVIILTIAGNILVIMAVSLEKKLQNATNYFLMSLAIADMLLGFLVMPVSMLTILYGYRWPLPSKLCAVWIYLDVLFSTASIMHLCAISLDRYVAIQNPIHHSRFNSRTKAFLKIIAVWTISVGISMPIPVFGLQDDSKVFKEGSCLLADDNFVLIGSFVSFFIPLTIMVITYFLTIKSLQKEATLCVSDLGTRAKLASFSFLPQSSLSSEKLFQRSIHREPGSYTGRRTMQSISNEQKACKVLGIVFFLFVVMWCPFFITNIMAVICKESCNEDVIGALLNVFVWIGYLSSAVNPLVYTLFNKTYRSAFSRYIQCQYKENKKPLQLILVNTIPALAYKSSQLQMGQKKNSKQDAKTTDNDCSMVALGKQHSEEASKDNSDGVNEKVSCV
Summary of the method: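 HTR2A-CHO cells, plated 18 h at 37 C/5% CO2, dye-loaded 1 h at 37 C; compounds in DMSO added by pin tool (agonist mode). Intracellular calcium flux read as kinetic fluorescence on FDSS over 2 min at 1 s intervals.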

[10] = target: Muscarinic acetylcholine receptor M1 (Homo sapiens) (UniProt P11229); assay: Cholinergic receptor muscarinic 1 (CHRM1) small molecule antagonists, cell-based qHTS assay (AID 1963588); also: nearly all actives have a fitted effect of over 40% in size
Muscarinic acetylcholine receptor M1 (Homo sapiens), sequence (P11229 whole entry, looked up): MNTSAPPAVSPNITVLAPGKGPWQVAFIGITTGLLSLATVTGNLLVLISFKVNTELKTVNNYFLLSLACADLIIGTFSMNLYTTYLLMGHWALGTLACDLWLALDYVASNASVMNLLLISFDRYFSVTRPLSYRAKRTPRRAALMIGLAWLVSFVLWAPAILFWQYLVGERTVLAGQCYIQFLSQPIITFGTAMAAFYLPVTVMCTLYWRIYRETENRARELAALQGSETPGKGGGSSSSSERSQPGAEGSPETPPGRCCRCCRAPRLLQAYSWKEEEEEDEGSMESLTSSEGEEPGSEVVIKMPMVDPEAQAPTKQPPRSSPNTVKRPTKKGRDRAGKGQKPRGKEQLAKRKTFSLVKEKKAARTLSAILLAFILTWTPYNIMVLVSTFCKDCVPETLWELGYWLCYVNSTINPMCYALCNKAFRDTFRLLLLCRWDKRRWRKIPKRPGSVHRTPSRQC
Summary of the method: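 Compounds were tested at 15 concentrations in three independent runs. Dye-loaded CHRM1-CHO cells were exposed 5 min at room temperature before stimulation by acetylcholine added at 50nM. Intracellular calcium was read kinetically on FDSS for 3 min.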

[11] = target: Muscarinic acetylcholine receptor M1 (Homo sapiens) (UniProt P11229); assay: Cholinergic receptor muscarinic 1 (CHRM1) small molecule agonists, cell-based qHTS assay (AID 1963589); also: nearly all actives have a fitted effect of over 35% in size
Summary of the method: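 Agonist-mode calcium-flux screen: compounds at 15 concentrations, three independent runs, were pin-transferred onto dye-loaded human CHRM1-CHO cells. Fluorescence was then recorded kinetically every second over minutes.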

[12] = target: Beta-2 adrenergic receptor (Homo sapiens) (UniProt P07550); assay: Adrenergic beta2 receptor (ADRB2) small molecule antagonists, cell-based qHTS assay (AID 1963592); also: series mostly up to about 92 µM; nearly all actives have a fitted effect of over 50% in size
Beta-2 adrenergic receptor (Homo sapiens), sequence (P07550 whole entry, looked up): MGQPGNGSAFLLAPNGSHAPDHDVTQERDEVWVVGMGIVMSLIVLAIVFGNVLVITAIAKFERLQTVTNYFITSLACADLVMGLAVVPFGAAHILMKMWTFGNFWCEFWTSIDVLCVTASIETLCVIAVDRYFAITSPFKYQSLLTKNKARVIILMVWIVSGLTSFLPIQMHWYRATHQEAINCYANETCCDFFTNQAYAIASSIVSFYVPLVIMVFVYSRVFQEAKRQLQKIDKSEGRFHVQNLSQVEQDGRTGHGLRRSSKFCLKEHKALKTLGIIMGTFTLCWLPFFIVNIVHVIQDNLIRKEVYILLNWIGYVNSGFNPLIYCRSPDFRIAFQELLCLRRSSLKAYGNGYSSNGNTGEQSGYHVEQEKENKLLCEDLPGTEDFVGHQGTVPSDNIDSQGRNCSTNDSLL
Summary of the method: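 Assay format: CHO-ADRB2 cells, 18-20hr seeding at 37C/5% CO2, then compound plus 1nM isoproterenol agonist mix for 0.5hr RT. Homogeneous time-resolved fluorescence cAMP detection after 1hr, expressed as 665/615 nm ratio.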

[13] = target: Beta-2 adrenergic receptor (Homo sapiens) (UniProt P07550); assay: Adrenergic beta2 receptor (ADRB2) small molecule agonists, cell-based qHTS assay (AID 1963593);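 also: CHO cells stably overexpressing human ADRB2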
Summary of the method: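 CHO cells stably over-expressing ADRB2 were plated overnight at 37C, then dosed with compounds plus a stimulation mix containing 100uM IBMX and 25uM Ro-20-1724 for 0.5hr at room temperature. cAMP was measured by HTRF competition, 1hr.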

[14] = target: D(2) dopamine receptor (Homo sapiens) (UniProt P14416); assay: Dopamine D2 receptor (DRD2) small molecule agonists, cell-based qHTS assay (AID 1963594); also: nearly all actives have a fitted effect of over 35% in size
D(2) dopamine receptor (Homo sapiens), sequence (P14416 whole entry, looked up): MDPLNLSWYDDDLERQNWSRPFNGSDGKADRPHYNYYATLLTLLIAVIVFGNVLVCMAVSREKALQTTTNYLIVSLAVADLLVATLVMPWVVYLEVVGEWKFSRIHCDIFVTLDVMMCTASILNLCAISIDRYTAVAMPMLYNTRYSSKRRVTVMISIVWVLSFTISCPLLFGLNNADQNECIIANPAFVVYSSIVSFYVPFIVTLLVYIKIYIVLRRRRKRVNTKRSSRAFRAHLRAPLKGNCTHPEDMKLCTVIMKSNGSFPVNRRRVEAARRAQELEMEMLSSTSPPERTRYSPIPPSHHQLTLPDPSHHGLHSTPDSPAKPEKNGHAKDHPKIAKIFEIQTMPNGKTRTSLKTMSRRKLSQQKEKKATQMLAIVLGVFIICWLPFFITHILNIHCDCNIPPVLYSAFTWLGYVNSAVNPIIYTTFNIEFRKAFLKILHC
Summary of the method: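 HEK293 cells stably expressing DRD2 were cultured 24 h at 37 C, then given Ro20-1724 (0.1 mM final) and compounds for 10 min at room temperature. NKH477 (200nM) was then added for 30 min. cAMP was read by HTRF.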

[15] = target: D(2) dopamine receptor (Homo sapiens) (UniProt P14416); assay: Dopamine D2 receptor (DRD2) small molecule antagonists, cell-based qHTS assay (AID 1963595; active = well fitted inhibition curve with a large enough effect in the signal ratio in the repeat runs, with a control signal flat; the % refers to the signal ratio)
Summary of the method: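 In this cell-based antagonist screen, compounds act for 10 min at room temperature before a 30 min challenge with 12 nM quinpirole and 200 nM NKH477. cAMP is quantified by HTRF competition in DRD2-HEK293 cells containing 0.1 mM Ro20-1724.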

[16] = cAMP Responsive Elements (CRE) small molecule agonists, cell-based qHTS assay (AID 1963590)
Summary of the method: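 Agonist mode: compound added to CRE-bla HEK 293T cells (2,000/well, 18 h after plating) for 3 h at 37 C/5% CO2. Reporter activity detected via FRET beta-lactamase substrate, 2 h room-temperature loading.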

[17] = cAMP Responsive Elements (CRE) small molecule antagonists, cell-based qHTS assay (AID 1963591; active = well fitted inhibition curve with a large enough effect in the signal ratio in the repeat runs, not every such curve was filed as active; the % refers to the signal ratio)
Summary of the method: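 Antagonist mode: compounds are added alongside the adenylyl cyclase activator NKH477 (0.25 uM final) to CRE-bla HEK293T cells for 3 h. LiveBLAzer FRET substrate, 2 h at room temperature, reports bla expression.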

[18] = p53 small molecule agonists, cell-based qHTS assay (AID 1963582; active = well fitted activation curve with a large enough effect in the signal ratio in the repeat runs, not every such curve was filed as active; the % refers to the signal ratio; also: potency is read from the fitted curve at half-maximal effect)
Summary of the method: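 Read-out is beta-lactamase FRET fluorescence after 2 h at room temperature with LiveBLAzer B/G substrate. p53 response element-bla cells were treated 16 h at 37 C with compounds in DMSO, added 5 h after seeding.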

[19] = target: 5-hydroxytryptamine receptor 2A (Homo sapiens) (UniProt P28223); assay: 5-hydroxytryptamine receptor 2A (HTR2A) small molecule antagonists, cell-based qHTS assay (AID 1963586); also: nearly all actives have a fitted effect of over 45% in size
Summary of the method: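 CHO cells stably expressing human HTR2A were plated for 18 h at 37 C, then loaded with calcium dye for 1 h. Compounds were preincubated 5 min at room temperature before DOI (4 nM solution) was added. Kinetic fluorescence was read for 3 min.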

FB(F)F
Potency [1]: inactive | Potency [2]: inactive | Potency [3]: inactive | Potency [4]: inactive | Potency [5]: inactive | Potency [6]: inactive | Potency [7]: inactive | Potency [8]: inactive | Potency [9]: inactive | Potency [10]: inactive | Potency [11]: inactive | Potency [12]: inactive | Potency [13]: inactive | Potency [14]: inactive | Potency [15]: inactive

CCC1(C)CC(=O)NC1=O (configuration not stated)
Potency [1]: inactive | Potency [2]: inactive | Potency [3]: inactive | Potency [4]: inactive | Potency [5]: inactive | Potency [6]: inactive | Potency [7]: inactive | Potency [8]: inactive | Potency [16]: inactive | Potency [17]: inactive | Potency [12]: inactive | Potency [13]: inactive | Potency [14]: inactive | Potency [15]: inactive

NC(N)=NCCN1CCCCCCC1
activity change, negative = cytotoxicity [1]: -3.49% [at 0.349 µM] | activity, positive = activation [2]: 3.17% [at 0.349 µM] | activity change [3]: -0.022% [at 0.217 µM, stronger effect = higher value] | activation [4]: 0.591% [at 0.29 µM] | activation [5]: 0.864% [at 0.217 µM] | activity change, negative = cytotoxicity [6]: 14.9% [at 0.249 µM] | activity change, negative = cytotoxicity [7]: 0.194% [at 0.249 µM] | activity change, negative = cytotoxicity [8]: -15.6% [at 0.249 µM] | activation [16]: -1.51% [at 0.349 µM] | activity change, negative = inhibition [17]: 0.0219% [at 0.349 µM] | activity change, negative = inhibition [12]: 5.36% [at 0.349 µM] | activation [14]: -6.8% [at 0.349 µM] | activity change, negative = inhibition [15]: -0.0361% [at 0.348 µM]

CC(C)(CO)C(O)C(=O)NCCCO (configuration not stated)
Potency [1]: inactive | Potency [2]: inactive | Potency [3]: inactive | Potency [4]: inactive | Potency [5]: inactive | Potency [6]: inactive | Potency [7]: inactive | Potency [8]: inactive | Potency [17]: inactive | Potency [12]: inactive | Potency [14]: inactive | Potency [15]: inactive

CCCC1CCC(=O)CC1
Potency [1]: inactive | Potency [2]: inactive | Potency [3]: inactive | Potency [4]: inactive | Potency [5]: inactive | Potency [6]: inactive | Potency [7]: inactive | Potency [8]: inactive | Potency [9]: inactive | Potency [11]: inactive | Potency [16]: inactive | Potency [17]: inactive | Potency [13]: inactive | Potency [15]: inactive

CN1CCC[C@@H]1c1cccnc1
Potency [1]: inactive | Potency [2]: inactive | Potency [3]: inactive | Potency [4]: inactive | Potency [5]: inactive | Potency [6]: inactive | Potency [7]: inactive | Potency [8]: inactive | Potency [16]: inactive | Potency [17]: inactive | Potency [12]: inactive | Potency [13]: inactive | Potency [15]: inactive

COc1ccnc(CS(=O)c2nc3ccc(OC(F)F)cc3[nH]2)c1OC (configuration not stated)
Potency [1]: inactive | Potency [2]: inactive | Potency [3]: inactive | Potency [4]: inactive | Potency [5]: inactive | Potency [6]: inactive | Potency [7]: inactive | Potency [8]: inactive | Potency [16]: inactive | Potency [17]: inactive | Potency [12]: inactive

Clc1ccc2cc3ccccc3cc2c1
Potency [1]: inactive | Potency [2]: inactive | Potency [3]: inactive | Potency [4]: inactive | Potency [5]: inactive | Potency [6]: inactive | Potency [7]: inactive | Potency [18]: 40.7 µM (active) | Potency [19]: inactive | Potency [9]: inactive | Potency [10]: inactive | Potency [11]: inactive | Potency [12]: inactive | Potency [14]: inactive | Potency [15]: inactive
